A short description of experiment [1]: qHTS assay to identify small molecule antagonists of the androgen receptor (AR) signaling pathway using the MDA cell line in the presence of 0.5 nM R1881 - cell viability counter screen (AID 1259242). Also: nearly all actives have a fitted effect of over 45% in size. Also: potency is read from the fitted curve at half-maximal effect. The method, boiled down: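 MDA-kb2 cells (human breast carcinoma, stably carrying MMTV-luciferase reporter) were exposed to compounds with 0.5 nM R1881 (final) for 16 hr at 37C, 0% CO2; viability then read as live-cell protease fluorescence (CellTiter-Fluor, 30 min) in the same wells.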
(Quantitative high-throughput screening tests each substance at several concentrations.)

In experiment [2] the target is Androgen receptor (Homo sapiens) (UniProt P10275). In words: qHTS assay to identify small molecule antagonists of the androgen receptor (AR) signaling pathway using the MDA cell line in the presence of 0.5 nM R1881 (AID 1259243). Also: potency is read from the fitted curve at half-maximal effect; nearly all actives have a fitted effect of over 50% in size. The method in brief:
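MDA-kb2 human breast carcinoma cells carrying an MMTV-luciferase reporter (AR- and GR-responsive) were plated, rested 5 hr at 37C, dosed with compounds, then stimulated with 0.5 nM R1881 (final) for 16 hr; luminescence was read after ONE-Glo.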

Experiment [3] addresses Estrogen receptor (Homo sapiens) (UniProt P03372). In words: qHTS assay to identify small molecule antagonists of the estrogen receptor alpha (ER-alpha) signaling pathway using the BG1 cell line in the presence of 0.1 nM 17-beta-estradiol (AID 1259244). Also: nearly all actives have a fitted effect of over 50% in size. Also: potency is read from the fitted curve at half-maximal effect. The method, boiled down: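 VM7Luc4E2 cells (endogenous full-length ER-alpha, stable 4xERE-luciferase) were grown 5 days in phenol red-free medium with charcoal-stripped FBS, then exposed 22 h at 37C to compounds plus 0.1 nM (final) 17beta-estradiol; ONE-Glo luminescence read-out.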

The nature of experiment [4]: qHTS assay to identify small molecule HDAC inhibitors - cell viability counter screen (AID 1259365). Also: nearly all actives have a fitted effect of over 50% in size. Also: potency is read from the fitted curve at half-maximal effect. The method in brief: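 Following a 2hr exposure of overnight-plated wild-type HCT-116 cells to DMSO-delivered compounds, CellTiter-Glo was added and luminescence recorded after 30min at room temperature.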
Experiment [5] is described as follows: qHTS assay to identify small molecule agonists of the sonic hedgehog signaling (Shh) pathway - cell viability counter screen (AID 1259366). Also: nearly all actives have a fitted effect of over 50% in size. Also: potency is read from the fitted curve at half-maximal effect. The method in brief:
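After a 4hr attachment at 37C, NIH/3T3 cells bearing an integrated Gli1-driven luciferase reporter were dosed with compounds. Treatment lasted 24hr, with the final hour including CellTiter-Fluor for a fluorescence viability measurement.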

Experiment [6] is described as follows: qHTS assay to identify small molecule antagonists of the sonic hedgehog signaling (Shh) pathway - cell viability counter screen (AID 1259367). Also: nearly all actives have a fitted effect of over 55% in size. Also: potency is read from the fitted curve at half-maximal effect. The method, boiled down: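 Cells: 3T3 Gli1-Luc, 2,000/well, 4 hr pre-incubation. Compounds in DMSO, then conditioned medium. Incubation 24 hr, 37C, 5% CO2. CellTiter-Fluor at 23 hr, 1 hr, fluorescence.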
A short description of experiment [7]: qHTS assay to identify small molecule agonists of the sonic hedgehog signaling (Shh) pathway (AID 1259368; calls by dose curve; also: series mostly up to about 92 µM; nearly all actives have a fitted effect of over 15% in size). The method, boiled down: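 NIH/3T3-derived 3T3Gli1-Luc cells carrying a stably integrated Gli1 response element–firefly luciferase reporter were plated, left 4 hr at 37 C, then given compounds in DMSO for 24 hr. Luminescence was read 30 min after adding luciferase reagent.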

Experiment [8] is described as follows: qHTS assay to identify small molecule antagonists of the sonic hedgehog signaling (Shh) pathway (AID 1259369; calls by dose curve; also: nearly all actives have a fitted effect of over 45% in size; also: potency is read from the fitted curve at half-maximal effect). The method in brief:
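NIH/3T3-derived 3T3Gli1-Luc cells with stably integrated Gli1-Luc reporter were preincubated 4hr at 37 C, then given compounds in DMSO plus Shh conditioned medium and incubated 24hr. Firefly luciferase luminescence read after 30min reagent at room temperature.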

A short description of experiment [9]: qHTS assay to identify small molecule agonists of the androgen receptor (AR) signaling pathway in the presence of an antagonist - cell viability counter screen (AID 1259379). Also: nearly all actives have a fitted effect of over 25% in size. Also: potency is read from the fitted curve at half-maximal effect. The method, boiled down: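 MDA-kb2 human breast carcinoma cells (stable MMTV-luciferase, AR/GR responsive) were seeded 3,000 cells/well, pre-incubated 5 hr at 37C without CO2, then given 3.0uM nilutamide and compounds at 15 concentrations for 16 hr. Viability was read by CellTiter-Fluor fluorescence.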

Experiment [10] is described as follows: qHTS assay to identify small molecule agonists of the estrogen receptor beta (ER-beta) signaling pathway - cell viability counter screen (AID 1259380). Also: nearly all actives have a fitted effect of over 30% in size. Also: potency is read from the fitted curve at half-maximal effect. The method, boiled down: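 ER-beta-UAS-bla HEK293T cells in medium with 2% charcoal-stripped FBS were preincubated 6 hr at 37C, dosed with compound in DMSO for 16 hr, then after the bla read, CellTiter-Glo was added for 30 min at room temperature; luminescence recorded.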

In experiment [11] the target is Androgen receptor (Homo sapiens) (UniProt P10275). Nature of the experiment: qHTS assay to identify small molecule agonists of the androgen receptor (AR) signaling pathway in the presence of an antagonist (AID 1259381; calls by dose curve; also: nearly all actives have a fitted effect of over 15% in size). The method, boiled down:
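MDA-kb2 human breast carcinoma cells carrying an MMTV-luciferase reporter (AR- and GR-responsive) were treated with compounds at 15 concentrations plus 3.0uM final nilutamide for 16hr at 37C without CO2; luminescence was read after ONE-Glo addition.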

In experiment [12] the target is Estrogen receptor (Homo sapiens) (UniProt P03372). In words: qHTS assay to identify small molecule agonists of the estrogen receptor alpha (ER-alpha) signaling pathway in the presence of an antagonist (AID 1259383; calls by dose curve; also: top concentration of the series differs between compounds; nearly all actives have a fitted effect of over 15% in size). The method in brief: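 VM7Luc4E2 cells (endogenous full-length ER-alpha, 4×ERE-luciferase) were precultured 5 days in phenol red-free medium with 10% charcoal-stripped FBS, given 10.0nM ICI-182,780 (final), then treated with compounds at 15 concentrations for 22hr at 37C; luminescence read with ONE-Glo.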

A short description of experiment [13]: qHTS assay to identify small molecule agonists or antagonists of the thyroid stimulating hormone receptor (TSHR) signaling pathway - wild type cell line counter screen (AID 1259384; calls by dose curve). The method, boiled down:
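Counter screen in untransfected Hek293: compounds (15-point titration, triplicate) plus phosphodiesterase inhibitor Ro20-1724 added after 18 h plating; 30 min RT. Intracellular cAMP via competitive d2/cryptate immunoassay, 1 h incubation.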

Experiment [14] in a line: qHTS assay to identify small molecule agonists of the estrogen receptor alpha (ER-alpha) signaling pathway in the presence of an antagonist - cell viability counter screen (AID 1259386). Also: nearly all actives have a fitted effect of over 30% in size. Also: potency is read from the fitted curve at half-maximal effect. The method in brief:
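VM7Luc4E2 cells (endogenous full-length ER-alpha, 4×ERE-luciferase) were held 5 days in phenol red-free medium with 10% charcoal-stripped FBS, plated, then given 10.0nM ICI-182,780 and compounds at 15 concentrations for 22hr at 37C; viability read by CellTiter-Fluor fluorescence.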

Experiment [15] is described as follows: qHTS assay to identify small molecule phospholipidosis (PLD) inducers (AID 1259344; active = well fitted curve in the direction sought with a large enough effect; an effect the other way counts as inactive or inconclusive). The method, boiled down: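 Phospholipidosis is scored by imaging LipidTOX-stained pits in HepG2 cells exposed to compound for 24 h at 37 C; pit counts and integrated intensities per well and per cell serve as outputs.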
Experiment [16] in a line: qHTS assay to identify small molecule HDAC inhibitors (AID 1259364). Also: top concentration of the series differs between compounds; nearly all actives have a fitted effect of over 45% in size. The method in brief:
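Wild-type HCT-116 cells were plated overnight, exposed to compounds for 2 h at 37 °C, then given HDAC-Glo class I/II luminogenic reagent for 30 min at room temperature before luminescence was read.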

The target of experiment [17] is Estrogen receptor beta (Homo sapiens) (UniProt Q92731). In words: qHTS assay to identify small molecule antagonists of the estrogen receptor beta (ER-beta) signaling pathway (AID 1259378; active = well fitted inhibition curve with a large enough effect in the signal ratio in the repeat runs, not every such curve was filed as active; the % refers to the signal ratio; also: potency is read from the fitted curve at half-maximal effect). The method in brief:
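Antagonist mode: compounds added to beta-lactamase reporter HEK293T ER-beta-UAS cells stimulated with E2 (1nM final), 16 hr at 37C. LiveBLAzer B/G FRET substrate, 2 hours room temperature, fluorescence read-out.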

A short description of experiment [18]: qHTS assay to identify small molecule antagonists of the estrogen receptor beta (ER-beta) signaling pathway - cell viability counter screen (AID 1259382). Also: nearly all actives have a fitted effect of over 55% in size. Also: potency is read from the fitted curve at half-maximal effect. The method in brief: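 ER-beta-UAS-bla HEK293T cells (2,000/well, 2% charcoal-stripped FBS) were pre-incubated 6 hr at 37C, then given compound plus 1nM final 17-beta-estradiol for 16 hr. Viability was read in the same wells by CellTiter-Glo luminescence after 30 min at room temperature.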

Experiment [19] has as its target Thyrotropin receptor (Homo sapiens) (UniProt P16473). Nature of the experiment: qHTS assay to identify small molecule antagonists of the thyroid stimulating hormone receptor (TSHR) signaling pathway (AID 1259385; calls by dose curve; also: nearly all actives have a fitted effect of over 20% in size). The method, boiled down: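 Antagonist mode: compound-treated TSHR-expressing HEK293 cells were stimulated with 1.5 ng/mL TSH (final) in presence of Ro20-1724 for 30 min at RT. HTRF cAMP detection after 1 h; each compound tested at 15 concentrations, triplicate.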

In experiment [20] the target is Estrogen receptor beta (Homo sapiens) (UniProt Q92731). In words: qHTS assay to identify small molecule agonists of the estrogen receptor beta (ER-beta) signaling pathway (AID 1259377; active = well fitted activation curve with a large enough effect in the signal ratio in the repeat runs, not every such curve was filed as active; the % refers to the signal ratio). The method, boiled down:
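In HEK293T cells bearing a UAS-beta-lactamase reporter under ER-beta control, DMSO-delivered compounds were incubated for 16 hr at 37C. Activity was detected as fluorescence 2 hours after LiveBLAzer B/G FRET substrate addition.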

Values joined by “and” are separate entries in the source; they are usually repeats but may differ in a detail not shown here. Identical values can stand only once. Inconclusive results are not listed. More than one record can exist for a structure, and the calls need not agree. Active and inactive are the calls of the source. Unless noted, calls follow the shape of the dose curve; as a rule, active = well fitted curve in the direction sought with a large enough effect in the repeat runs; inconclusive = weak or mixed curves; inactive = no such curve, though single readings can be large; an effect the other way counts as inactive or inconclusive.

Chain of Estrogen receptor beta (Homo sapiens) (Q92731 whole entry, looked up): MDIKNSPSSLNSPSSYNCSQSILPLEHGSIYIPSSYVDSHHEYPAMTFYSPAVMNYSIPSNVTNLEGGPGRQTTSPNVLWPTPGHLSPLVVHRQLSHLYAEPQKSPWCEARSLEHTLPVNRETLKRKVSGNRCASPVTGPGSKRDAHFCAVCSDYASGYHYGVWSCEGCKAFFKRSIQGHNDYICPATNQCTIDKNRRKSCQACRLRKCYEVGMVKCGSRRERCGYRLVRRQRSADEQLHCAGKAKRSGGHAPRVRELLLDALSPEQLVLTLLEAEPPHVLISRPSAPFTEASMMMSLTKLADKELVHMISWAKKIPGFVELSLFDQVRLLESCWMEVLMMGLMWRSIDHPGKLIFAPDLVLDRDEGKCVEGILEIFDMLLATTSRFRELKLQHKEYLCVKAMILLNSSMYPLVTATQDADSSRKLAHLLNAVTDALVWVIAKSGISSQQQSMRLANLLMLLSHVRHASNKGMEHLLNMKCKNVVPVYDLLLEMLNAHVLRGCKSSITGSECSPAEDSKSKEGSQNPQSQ
Chain of Thyrotropin receptor (Homo sapiens) (P16473 whole entry, looked up): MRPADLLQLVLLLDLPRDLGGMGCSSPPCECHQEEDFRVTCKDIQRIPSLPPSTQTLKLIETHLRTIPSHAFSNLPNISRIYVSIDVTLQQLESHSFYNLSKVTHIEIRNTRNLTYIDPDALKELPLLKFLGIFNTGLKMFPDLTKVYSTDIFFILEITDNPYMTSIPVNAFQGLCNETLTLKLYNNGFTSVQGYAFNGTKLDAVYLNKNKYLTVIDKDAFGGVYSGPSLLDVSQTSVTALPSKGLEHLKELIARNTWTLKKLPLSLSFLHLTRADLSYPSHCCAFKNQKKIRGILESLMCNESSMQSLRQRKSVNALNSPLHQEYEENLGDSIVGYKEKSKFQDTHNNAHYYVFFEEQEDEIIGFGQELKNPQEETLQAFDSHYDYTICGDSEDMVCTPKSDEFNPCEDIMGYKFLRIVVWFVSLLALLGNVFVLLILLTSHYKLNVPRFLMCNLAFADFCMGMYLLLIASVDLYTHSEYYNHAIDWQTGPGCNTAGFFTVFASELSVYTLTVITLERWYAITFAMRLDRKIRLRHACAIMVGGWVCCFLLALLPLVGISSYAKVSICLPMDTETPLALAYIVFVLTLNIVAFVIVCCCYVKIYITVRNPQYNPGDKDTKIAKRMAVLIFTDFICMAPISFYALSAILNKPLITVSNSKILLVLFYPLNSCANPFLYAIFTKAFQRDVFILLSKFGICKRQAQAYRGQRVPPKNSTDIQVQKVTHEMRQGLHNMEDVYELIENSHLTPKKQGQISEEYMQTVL
Chain of Estrogen receptor (Homo sapiens) (P03372 whole entry, looked up): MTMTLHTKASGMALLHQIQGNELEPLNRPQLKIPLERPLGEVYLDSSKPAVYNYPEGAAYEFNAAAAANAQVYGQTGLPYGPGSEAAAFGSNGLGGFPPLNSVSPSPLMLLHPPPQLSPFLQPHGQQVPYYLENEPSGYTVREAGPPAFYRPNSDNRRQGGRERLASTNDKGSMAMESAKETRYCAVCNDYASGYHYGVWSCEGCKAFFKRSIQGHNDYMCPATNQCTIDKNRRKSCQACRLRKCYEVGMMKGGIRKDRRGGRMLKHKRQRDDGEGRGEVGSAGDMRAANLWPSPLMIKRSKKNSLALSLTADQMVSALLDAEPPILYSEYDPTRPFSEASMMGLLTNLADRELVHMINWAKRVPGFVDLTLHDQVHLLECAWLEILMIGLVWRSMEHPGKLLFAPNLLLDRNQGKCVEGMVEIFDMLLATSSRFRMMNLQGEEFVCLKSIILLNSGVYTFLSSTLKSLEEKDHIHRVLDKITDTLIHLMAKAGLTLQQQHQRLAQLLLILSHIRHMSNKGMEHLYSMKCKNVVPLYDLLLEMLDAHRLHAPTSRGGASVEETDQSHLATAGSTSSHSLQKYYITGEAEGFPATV
Chain of Androgen receptor (Homo sapiens) (P10275 whole entry, looked up): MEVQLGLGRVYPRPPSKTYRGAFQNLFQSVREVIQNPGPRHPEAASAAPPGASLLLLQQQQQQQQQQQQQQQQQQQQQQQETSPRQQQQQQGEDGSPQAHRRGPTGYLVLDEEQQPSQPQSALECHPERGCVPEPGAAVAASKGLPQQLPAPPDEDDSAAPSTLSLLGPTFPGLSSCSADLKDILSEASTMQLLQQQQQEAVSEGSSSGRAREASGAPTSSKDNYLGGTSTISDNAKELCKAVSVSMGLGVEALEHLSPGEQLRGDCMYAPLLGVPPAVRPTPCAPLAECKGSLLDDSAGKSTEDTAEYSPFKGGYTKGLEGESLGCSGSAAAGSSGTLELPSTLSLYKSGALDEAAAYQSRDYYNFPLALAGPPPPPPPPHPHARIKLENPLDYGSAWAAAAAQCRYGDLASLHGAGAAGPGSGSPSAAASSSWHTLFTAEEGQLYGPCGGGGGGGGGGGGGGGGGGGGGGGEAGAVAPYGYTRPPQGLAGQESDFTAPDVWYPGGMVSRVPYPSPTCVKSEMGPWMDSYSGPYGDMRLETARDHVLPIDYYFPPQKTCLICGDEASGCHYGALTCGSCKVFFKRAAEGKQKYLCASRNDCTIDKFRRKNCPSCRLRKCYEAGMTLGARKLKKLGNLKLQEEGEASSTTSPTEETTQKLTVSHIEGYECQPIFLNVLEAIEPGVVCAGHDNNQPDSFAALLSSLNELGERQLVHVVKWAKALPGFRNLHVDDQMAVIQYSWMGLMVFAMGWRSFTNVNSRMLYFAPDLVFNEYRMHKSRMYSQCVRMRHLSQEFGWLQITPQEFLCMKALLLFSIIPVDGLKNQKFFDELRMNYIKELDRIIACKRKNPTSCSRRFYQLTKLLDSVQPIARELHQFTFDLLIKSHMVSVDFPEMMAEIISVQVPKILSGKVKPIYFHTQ

Consider `Cc1cc(O)c(C(C)(C)C)cc1Sc1cc(C(C)(C)C)c(O)cc1C`, for which the Potency in [1] was 43.2 µM (active); in [2], 24.3 µM (active); in [3], 30.6 µM (active); in [4], 61 µM (active); in [5] it was 19.3 µM (active); in experiment [6] it was 19.3 µM (active). The Potency is 9.67 µM (active) in experiment [8], 30.6 µM (active) in experiment [9], 19.3 µM (active) in experiment [10] and 48.5 µM (active) in [14]. The Potency entry in [7], in [11] and in experiment [12] was “inactive” in each case. Besides, the call in experiment [13] was inactive.
Turning to `CC(C)(C)NC(=O)[C@@H]1C[C@@H]2CCCC[C@@H]2CN1C[C@@H](O)[C@H](Cc1ccccc1)NC(=O)[C@H](CC(N)=O)NC(=O)c1ccc2ccccc2n1`, the Potency in experiment [1] is 61.9 µM (active); in experiment [3], 61.9 µM (active); in experiment [5], 9.82 µM (active); in experiment [6], 13.9 µM (active); in experiment [8], 24.7 µM (active); in [17] it was 17.5 µM (active). The Potency is 61.9 µM (active) in experiment [9], 55.2 µM (active) in [10], 61.9 µM (active) in experiment [18] and 49.2 µM (active) in [14]. For the same compound, the Potency result in [15], in experiment [16], in experiment [4], in experiment [7], in [12] and in experiment [19] was “inactive” in each case.
Regarding `Oc1ccc(Cl)cc1Sc1cc(Cl)ccc1O`, the Potency in experiment [1] was 29.8 µM (active); in experiment [3], 30.6 µM (active) and 29.8 µM (active); in experiment [5], 30.6 µM (active) and inactive; in [6], 30.6 µM (active) and inactive; in [8], 26.6 µM (active); in experiment [17], 18.8 µM (active). The Potency is 21.6 µM (active) and 26.6 µM (active) in experiment [9]; 48.5 µM (active) and 29.8 µM (active) in [10]; 48.5 µM (active) in [18]; 29.8 µM (active) in experiment [14]. The Potency entry in experiment [15], in experiment [16], in experiment [4], in experiment [7] and in experiment [12] was “inactive” throughout.
Consider `Cc1onc(-c2ccccc2Cl)c1C(=O)N[C@@H]1C(=O)N2[C@@H]1SC(C)(C)[C@@H]2C(=O)O`, for which the Potency result in experiment [1], in experiment [3], in [15], in experiment [16], in [4] and in experiment [5] was “inactive” throughout. For the same compound, the Potency result in experiment [6], in experiment [7], in [20], in experiment [17], in experiment [9] and in experiment [10] was “inactive” throughout. For the same compound, the Potency entry in [18], in experiment [12], in experiment [19] and in experiment [14] was “inactive” throughout.
Regarding `O=c1[nH]cnc2nc[nH]c12`, the Potency entry in experiment [1], in experiment [3], in experiment [15], in experiment [16], in experiment [4] and in experiment [5] was “inactive” each time. In addition, the Potency entry in [6], in [7], in experiment [8], in experiment [9], in experiment [10] and in experiment [18] was “inactive” throughout. The Potency entry in experiment [12], in [19] and in experiment [14] was “inactive” each time. Besides, the compound was called inactive in experiment [13].
Turning to `Oc1c(Cl)cc(Cl)c2cccnc12`, the Potency entry in experiment [1], in experiment [15], in [16], in experiment [4], in experiment [7] and in [12] was “inactive” in each case. Further, the Potency entry in [19] and in [14] was “inactive” each time. Further, the Potency is 18.8 µM (active) in experiment [3], 4.22 µM (active) in [5], 4.73 µM (active) in experiment [10] and 11.9 µM (active) in [18]. In addition, the call in [13] was inactive.
`CCCN(CCC)c1c([N+](=O)[O-])cc(C(F)(F)F)c(N)c1[N+](=O)[O-]`: the Potency in experiment [1] is 60.9 µM (active); in experiment [3], 54.3 µM (active); in experiment [4], 60.9 µM (active); in [5], 48.4 µM (active); in experiment [6] it was 60.9 µM (active); in experiment [8], 21.6 µM (active). The Potency in experiment [9] was 60.9 µM (active); in experiment [10], 21.6 µM (active); in experiment [18], 30.5 µM (active); in [14], 60.9 µM (active). Moreover, the Potency entry in [16], in [7] and in experiment [12] was “inactive” throughout.

The values above are taken from PubChem BioAssay (Tox21).
